Our source for the growth values is PubChem BioAssay (NCI).

The panel holds about 83,000 compounds, 20% with a hit somewhere; the sample as a whole holds those more often.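 Percent growth is the endpoint: 0 to 100 indicates growth inhibition (40 means 60% inhibition), 0 means no net growth, and negative values indicate cell death.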 A number with no mark means an inactive call. Calls of active or inactive are those of the source. Rule for the calls: active = growth percent below 10; inactive = the rest.

Among the test systems are BT-549 breast; MDA-MB-435 melanoma; SW-620 colon; MCF7 breast; HCT-116 colon; HCC-2998 colon; KM12 colon.
Test in all cases: NCI-60 one-dose screen, 48 h (100 = growth as untreated, 0 = no growth, -100 = all killed)
Holding throughout (conditions): 10 µM

Take `Cc1ccc(C)c(C(O)(c2cc(C)ccc2C)C2(O)CCCCC2)c1`: the growth was 100% in the test with BT-549 breast; 105% in the test with MDA-MB-435 melanoma; 96.8% in the test on SW-620 colon; 97.6% in the test on MCF7 breast; 90.5% in the test with HCT-116 colon; 108% in the test on HCC-2998 colon. Besides, the growth in the test on KM12 colon was 95.4%.

With `N#Cc1c(C#N)c(SSc2c(C#N)c(C#N)c(N)n2-c2ccccc2)n(-c2ccccc2)c1N`, the growth in the test with BT-549 breast was 109%; in the test on MDA-MB-435 melanoma, 114%; in the test with SW-620 colon it was 98.7%; in the test on MCF7 breast it was 104%; in the test with HCT-116 colon it was 104%; in the test on HCC-2998 colon, 96.3%. In addition, in the test on KM12 colon, the growth is 106%.

`CCCCCCN1C(=O)C2=C(c3ccc(Cl)cc3)Nc3c(c(C)nn3-c3ccccc3)C2c2ccccc21` (stereo unspecified): the growth is 102% in the test with BT-549 breast; 89.8% in the test on MDA-MB-435 melanoma; 111% with SW-620 colon; 77.8% with MCF7 breast; 87.9% with HCT-116 colon; 92.1% with HCC-2998 colon. The growth in the test on KM12 colon is 107%.

For the compound `O=c1c2ccccc2nc(SCCN2CCCCC2)n1CCc1ccccc1`, the growth in the test on BT-549 breast is 86.3%; with MDA-MB-435 melanoma, 95.9%; in the test on SW-620 colon, 89.9%; with MCF7 breast, 63.3%; in the test with HCT-116 colon, 74%; with HCC-2998 colon, 97.9%. For the same compound, the growth in the test with KM12 colon is 94.2%.

Turning to `N#Cc1ncc(Br)c(NC2CCCCCC2)n1`, the growth in the test on BT-549 breast is 98.4%; with MDA-MB-435 melanoma, 103%; in the test on SW-620 colon, 113%; in the test with MCF7 breast it was 92.1%; with HCT-116 colon it was 104%; with HCC-2998 colon it was 111%. Further, the growth in the test with KM12 colon is 113%.

Turning to `CN(C)CCN1C(=O)c2cccc3c(-c4ccc5ncn(C6CCCCC6)c5c4)ccc(c23)C1=O`, the growth in the test with BT-549 breast was 56.5%; in the test on MDA-MB-435 melanoma, 39.9%; in the test on SW-620 colon, 21.4%; in the test on MCF7 breast, 12.1%; in the test with HCT-116 colon, 8.6% (active); in the test on HCC-2998 colon it was 39.8%. Also, the growth with KM12 colon is 24.8%.

`Cc1nc2c(c(=O)[nH]1)OCN(Cc1ccccc1)C2`: the growth with BT-549 breast is 102%; with MDA-MB-435 melanoma it was 112%; in the test with SW-620 colon it was 102%; in the test with MCF7 breast, 102%; in the test with HCT-116 colon, 100%; with HCC-2998 colon, 104%. For the same compound, the growth with KM12 colon was 104%.

In the case of `CCOC(=O)C1CCc2c(ccc3ccccc23)N1CCC#N` (stereo unspecified), the growth with BT-549 breast is 96%; in the test with MDA-MB-435 melanoma, 35.6%; in the test on SW-620 colon it was 91.9%; in the test on MCF7 breast, 85.9%; with HCT-116 colon, 96.4%; in the test on HCC-2998 colon it was 93.5%. Further, the growth in the test with KM12 colon is 94.9%.

For the compound `C=C(NC(=O)C(=C)NC(=O)c1csc(C2=NC3c4csc(n4)C4NC(=O)c5csc(n5)C(C(C)(O)C(C)O)NC(=O)C5CSC(=N5)/C(=C/C)NC(=O)C(C(C)O)NC(=O)c5csc(n5)C3(CC2)NC(=O)C(C)NC(=O)C(=C)NC(=O)C(=C)NC(=O)C(C(C)C)NC2C=Cc3c(C(C)O)cc(nc3C2O)C(=O)OC4C)n1)C(N)=O` (stereo unspecified), the growth was -35.1% (active) in the test with BT-549 breast; -65.2% (active) with MDA-MB-435 melanoma; -8.45% (active) with SW-620 colon; 19.8% in the test on MCF7 breast; -49.5% (active) with HCT-116 colon; -57.2% (active) with HCC-2998 colon. Also, the growth in the test with KM12 colon was -88.1% (active).

For the compound `CN(C)c1ccc(-c2cc(-c3cccc(NS(C)(=O)=O)c3)nc(N)c2C#N)cc1`, the growth with BT-549 breast was 30.8%; in the test on MDA-MB-435 melanoma, -25.9% (active); with SW-620 colon it was 24.3%; with MCF7 breast it was 16.1%; with HCT-116 colon it was 5.65% (active); with HCC-2998 colon it was -41.9% (active). In the test with KM12 colon, the growth is -14.3% (active).

Turning to `COC(=O)c1c(-c2ccccc2)csc1NC(=O)c1c(-c2ccccc2)noc1C`, the growth in the test on BT-549 breast was 59.2%; in the test on MDA-MB-435 melanoma it was 32.7%; in the test with SW-620 colon it was 19.4%; in the test on MCF7 breast, 24.6%; in the test on HCT-116 colon, 6% (active); in the test with HCC-2998 colon, 63.5%. Further, the growth with KM12 colon was 27.9%.

As to `Clc1ccc(/C=C2\CCCC3=C2N=C2SC=NN2C3c2ccc(Cl)cc2)cc1` (stereo unspecified), the growth in the test with BT-549 breast is 117%; with MDA-MB-435 melanoma it was 76.7%; in the test with SW-620 colon, 94.1%; in the test on MCF7 breast it was 23.7%; in the test on HCT-116 colon, 5.7% (active); with HCC-2998 colon, 77.2%. Further, the growth in the test with KM12 colon was 83.9%.

`CO/N=C(/C(=O)NC1C(=O)N2C(C(=O)O)=C(COC(N)=O)CSC12)c1ccco1` (stereo unspecified): the growth in the test with BT-549 breast was 108%; in the test with MDA-MB-435 melanoma, 104%; with SW-620 colon, 110%; in the test with MCF7 breast it was 94.2%; in the test on HCT-116 colon, 104%; in the test on HCC-2998 colon, 104%. The growth in the test on KM12 colon is 113%.

For `COc1cc(-c2nc(-c3nnc(-c4ccc(F)c(Cl)c4)o3)c3ccccn23)cc(OC)c1OC`, the growth in the test on BT-549 breast was 2.74% (active); in the test with MDA-MB-435 melanoma, 49.8%; in the test on SW-620 colon it was 58.7%; in the test with MCF7 breast it was 15.5%; in the test with HCT-116 colon it was -31.5% (active); in the test with HCC-2998 colon it was 64.1%. Further, in the test on KM12 colon, the growth was 5.68% (active).

Turning to `O=C(N/N=C/c1ccccc1)C(Oc1ccccc1)c1ccccc1` (stereo unspecified), the growth was 105% with BT-549 breast; 44% in the test on MDA-MB-435 melanoma; 96.2% in the test with SW-620 colon; 97.9% with MCF7 breast; 87.2% in the test on HCT-116 colon; 97.3% in the test on HCC-2998 colon. The growth with KM12 colon was 84.5%.

As to `Nc1nc(N)c(NC(=O)CNc2ccc(C(=O)O)cc2)c(N)n1`, the growth is 116% in the test on BT-549 breast; 105% with MDA-MB-435 melanoma; 105% in the test on SW-620 colon; 91.3% in the test with MCF7 breast; 113% in the test with HCT-116 colon; 107% in the test on HCC-2998 colon. For the same compound, the growth in the test on KM12 colon is 114%.

In the case of `CCOC(=O)C(=Cc1ccc(Br)cc1)C(=O)OCC`, the growth in the test on BT-549 breast is -43.3% (active); with MDA-MB-435 melanoma, -4.37% (active); in the test with SW-620 colon, -71.2% (active); in the test with MCF7 breast, 0.372% (active); in the test with HCT-116 colon, -80.4% (active); in the test on HCC-2998 colon, -82.2% (active). Also, the growth in the test with KM12 colon is -25.3% (active).

For the compound `CCN(CC)CCNc1ccc(CO)c2oc3cc(Cl)ccc3c(=O)c12`, the growth was 94.9% in the test with BT-549 breast; 78.4% with MDA-MB-435 melanoma; 71.3% with SW-620 colon; 64.5% in the test with MCF7 breast; 58.6% with HCT-116 colon; 88.3% with HCC-2998 colon. Also, the growth with KM12 colon was 98.6%.
